Rab9 prom act: Rab9 promoter activation; Huh7 Rab9 promoter-luciferase reporter, luminescence, 24 h; Potency, µM (doses to about 9.22 µM), without a hit: at the highest dose activation, negative = inhibition, actives largely listed as activators; actives 2.8% (n = 320,000); AID 485297; further: % of control where 0% means no effect; nearly all actives have a fitted effect of over 60% in size
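Luminescence read-out: Huh7 cells stably expressing Rab9-luciferase, treated 24 h with compound at 37 °C, then lysed with luciferase reagent for 10 min at ambient before reading.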
NPC1 promoter act: activates the NPC1 promoter | Huh7 NPC1 promoter luciferase reporter, 24 h | Potency, µM (titrated, usually from 9.22 µM), without a hit: at the top dose activation, usual class: activators | actives 2.4% (n = 320,000); further: % of control where 0% means no effect; nearly all actives have a fitted effect of over 60% in size
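Luciferase expression driven by the NPC1 promoter was measured in stably transfected Huh7 cells after a 24 h compound incubation, using a luciferase reagent and a luminescence read.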
ELG1 genotox: inducers of genotoxicity in HEK293T ELG1-luciferase cells | actives 1.3% (n = 330,000) | Potency, µM (top dose mostly 46 µM), for inactives: top-dose activity change, positive = activation, actives largely listed as activators | HEK293T ELG1-luciferase reporter, luminescence, 16 h; further: % of control where 0% means no effect; nearly all actives have a fitted effect of over 60% in size
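After overnight (16 hr) compound treatment at 37 °C, ELG1-luciferase HEK293T cells were lysed with ONE-Glo; luminescence quantified 30 min later at room temperature.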
ELG1 repair inh: blocks ELG1-dependent DNA repair in HEK293T cells; HEK293T ELG1-luciferase reporter, luminescence, 16 h; DNA damage induced by 5-fluorouridine; Potency, µM (doses to about 46.1 µM), for the others: top-dose activity change, negative = inhibition, most hits filed as inhibitors; actives 2.3% (n = 330,000); AID 504467; further: on the % scale 0 is the no-effect control and ±100 the full control effect; nearly all actives have a fitted effect of over 55% in size
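5-Fluorouridine DNA damage + compound/DMSO, 2,000 cells/well, 16 h, 37 °C/5% CO2. ONE-Glo, 30 min RT, luminescence. Readout = decrease in reporter signal.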
SMN2 splice up: enhancers of SMN2 splice variant expression | HEK293 SMN2-luciferase splicing reporter, luminescence, 30-36 h | Potency, µM (highest dose often 46.1 µM), for the others: top-dose activity change, positive = activation, most hits filed as activators | AID 1458 | actives 2.8% (n = 210,000); further: % of control where 0% means no effect; nearly all actives have a fitted effect of over 55% in size
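HEK293 cells carry an SMN2 […]–luciferase reporter in which exon 7 inclusion puts luciferase in frame. Cells were plated 10-12 h before compound addition, then incubated 30-36 h at 37C. ONE-Glo luminescence was read; sodium butyrate at 4.5 mM final served as control.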
FLuc counter: firefly luciferase modulation, counter-screen for miR-21 project; P08659; purified FLuc, Km substrates, luminescence inhibition; actives 6.9% (n = 360,000); AID 588342; Potency, µM (top dose mostly 57.5 µM), inactives show at the highest dose activity change, negative = inhibition, usual class: inhibitors;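 further: plate controls were vehicle for no effect and reference inhibitor for full effect; nearly all actives have a fitted effect of over 55% in size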
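Purified P. pyralis luciferase (10nM final) with 10uM D-luciferin and 10uM ATP (Km levels) in 50mM Tris acetate pH 7.5, 10mM Mg acetate, 0.01% Tween-20, 0.05% BSA; qHTS 6-point titration, ~60 µM downward; luminescence read.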
ELG1 FLuc counter: luciferase inhibition in cell-free luciferin readout for ELG1 hits; shares compounds with ELG1 repair inh; cell-free firefly luciferase luminescence counter-screen, ViewLux; Potency, µM (doses to about 46.1 µM), for inactives: at the top dose activity change, negative = inhibition, usual class: inhibitors; actives 3% (n = 350); AID 624247; further: on the % scale 0 is the no-effect control and ±100 the full control effect
ELG1 Luc conf: confirmation of human ELG1-dependent DNA repair inhibitors | shares compounds with ELG1 repair inh | HEK293T ELG1-luciferase levels, luminescence; cells co-treated with 5-fluorouridine | Potency, µM (top dose mostly 46.1 µM), without a hit: at the highest dose activity change, negative = inhibition, actives largely listed as inhibitors | actives 68% (n = 670) | AID 624248; further: on the % scale 0 is the no-effect control and ±100 the full control effect; nearly all actives have a fitted effect of over 55% in size
ELG1-Luc MMS: inhibits ELG1-dependent repair under MMS stimulation in HEK293T cells; Potency, µM (series often up to 46.1 µM), without a hit: at the top dose activity change, negative = inhibition, usual class: inhibitors; AID 624249; HEK293T luciferase-tagged ELG1 level, MMS stimulated; actives 53% (n = 670); shares compounds with ELG1 repair inh; further: on the % scale 0 is the no-effect control and ±100 the full control effect; nearly all actives have a fitted effect of over 60% in size
ELG1 5-FU: confirmation of ELG1 repair inhibitors: viability with 5FU; Potency, µM (doses to about 46.1 µM), for the others: at the highest dose activity change, negative = viability loss, most hits filed as cytotoxic; cell viability with 5-FU, ELG1-dependent repair; shares compounds with ELG1 repair inh; 670 tested, under 10 active;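 further: ELG1-luc HEK293T cells cotreated with 5-fluorouridine at 10 µM final; viability measured 16 h after compound addition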
ELG1 MMS cell: confirmation of ELG1 repair inhibitors: viability with MMS. shares compounds with ELG1 repair inh. Cell viability with MMS, ELG1-dependent DNA repair. Potency, µM (doses to about 46.1 µM), for the others: at the top dose activity change, negative = viability loss, most hits filed as cytotoxic. actives 33% (n = 670);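 further: ELG1-luc HEK293T cells co-treated with 10 µM MMS; viability read 16 h after compound addition; on the % scale 0 is the no-effect control and ±100 the full control effect; nearly all actives have a fitted effect of over 60% in size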
Cell viab unstim: unstimulated viability counter-screen for ELG1 repair hits; cell viability counter-screen, unstimulated, luminescence; shares compounds with ELG1 repair inh; actives 8% (n = 900); Potency, µM (top dose mostly 45.9 µM), for the others: top-dose activity change, negative = loss of viability, most hits filed as cytotoxic;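 further: compound exposure lasted 16 hours before reading; on the % scale 0 is the no-effect control and ±100 the full control effect; nearly all actives have a fitted effect of over 55% in size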
FLuc biochem: firefly luciferase inhibition counter-screen. shares compounds with ELG1 repair inh. purified firefly luciferase, luminescence counter-screen. Potency, µM (titrated, usually from 57.5 µM), without a hit: at the highest dose activity, negative = inhibition, usual class: inhibitors. actives 10% (n = 350). AID 624253; further: on the % scale 0 is the no-effect control and ±100 the full control effect
* hit, by the source's call; ? = inconclusive; . = no result shown. An excerpt weighted towards active compounds, which were near 9.2% of everything screened. The call rests on the fitted dose curve; in most records, active means well fitted curve in the direction sought with a large enough effect; inconclusive means small, poorly fitted or top-dose-only effect, or another doubt; inactive means no such curve, though single readings can be large; an effect the other way counts as inactive or inconclusive. Potency means the concentration at half of the fitted maximal effect.

SMILES | Rab9 prom act | NPC1 promoter act | ELG1 genotox | ELG1 repair inh | SMN2 splice up | FLuc counter | ELG1 Luc conf | ELG1-Luc MMS | ELG1 5-FU | ELG1 MMS cell | Cell viab unstim | others
CS(=O)(=O)C1=NN2C(=N)/C(=C\c3ccc(OC(=O)c4ccco4)cc3)C(=O)N=C2S1 | -1% | 1% | 1% | 0% | . | ? | . | . | . | . | .
Cc1ccc(/C=C/C(=O)Nc2ccc([N+](=O)[O-])cc2)o1 | ? | 23% | -2% | 1.8µM* | . | -27% | 14µM* | 22µM* | ? | 25µM* | ?
Cc1cnc(NC(=O)CSc2ccc(Cl)cc2)s1 | -2% | -3% | -2% | -10% | -11% | ? | . | . | . | . | .
Cc1ccc2c(c1)sc1nc(=O)n(-c3ccccc3)c(=O)n12 | 0.32µM* | 0.56µM* | ? | ? | . | ? | . | . | . | . | 1% | ELG1 FLuc counter=54%;FLuc biochem=?
COc1ccc(-c2nn(-c3ccccc3)cc2C(=O)NCC(c2cccs2)N2CCOCC2)cc1 (configuration not stated) | 2% | 0% | -19% | 4.6µM* | . | 5% | 14µM* | -1% | ? | 9% | -14%
COc1ccc(-c2nnc3ccc(SCC(=O)Nc4nc5ccccc5s4)nn23)cc1OC | -4% | -1% | -2% | 0.52µM* | -1% | -15% | 0.63µM* | 9% | ? | -5% | ? | ELG1 FLuc counter=29%;FLuc biochem=?
COc1ccc(CCNC(=O)COC(=O)CSc2ccc([N+](=O)[O-])cc2)cc1OC | -3% | -4% | 1% | 25% | . | -18% | . | . | . | . | .
CCOc1ccccc1CNC(=O)C1CCN(c2nn3c(=O)cc(C)nc3s2)CC1 | -6% | 0% | 1% | 6% | . | 1% | . | . | . | . | .
COc1ccc(S(=O)(=O)N2CCCCC2)cc1NC(=O)c1[nH]c(C)c(C(C)=O)c1C | . | . | 12µM* | ? | . | . | . | . | . | . | -19%
O=C(Nc1cc(Cl)ccc1Cl)c1ccc(OC(=O)c2ccco2)cc1 | 5% | 0% | 15% | 25% | -38% | -3% | . | . | . | . | 4% | ELG1 FLuc counter=41%;FLuc biochem=5%
Cn1c(=O)c2c(nc(Oc3ccc4ccccc4c3)n2C)n(C)c1=O | 1% | 10% | -31% | 4.1µM* | -28% | 1% | 8.9µM* | 13µM* | ? | ? | -4%
Nc1ncnc(N2CCc3ccccc32)c1[N+](=O)[O-] | -27% | 9% | -20% | 1.8µM* | 3% | -1% | 1.6µM* | 7.9µM* | -10% | -3% | -19%
CCn1ccnc1CN1CCc2c([nH]c3ccccc23)C1C(C)(C)C (configuration not stated) | -3% | -3% | -10% | -14% | . | 4% | . | . | . | . | .
COc1ccc(C(=O)Nc2ccccc2C(=O)N2CCCCCC2)cc1 | 4% | ? | 5% | 18% | . | 0% | . | . | . | . | .
COc1ccc(N2CCN(C(=O)C3CCCN(c4ncnc5c4nc4n5CCCCC4)C3)CC2)cc1 (configuration not stated) | 0% | -7% | -12% | 3.7µM* | . | 1% | 10µM* | ? | ? | -7% | ? | ELG1 FLuc counter=56%;FLuc biochem=-4%
COCCNC(=O)C(=O)NNC(=O)CCc1ccccc1 | 3% | -2% | -2% | 2% | . | 1% | . | . | . | . | .
CCOc1ccc(NS(=O)(=O)c2ccc3[nH]cc(C(=O)N4CCCCCC4)c(=O)c3c2)cc1 | . | . | . | . | -9% | ? | . | . | . | . | .
Fc1ccc(CSc2ccc(-c3ccc4c(c3)OCO4)nn2)cc1 | -4% | 2% | 13% | ? | 7% | ? | . | . | . | . | .
CCOc1ccc(C(=O)Nc2cc3c(cc2N2CCCC2)n(CC)c(=O)n3CC)cc1OCC | -5% | -4% | -4% | ? | . | 4% | 16µM* | ? | 12% | ? | ? | ELG1 FLuc counter=2%;FLuc biochem=-8%
COc1ccc(C(=O)Nc2nccs2)cc1[N+](=O)[O-] | 1% | 11% | 10% | ? | 12% | -11% | . | . | . | . | .
CCOc1cc(/C=C2\C(=O)N(c3nc(-c4ccc(Br)cc4)cs3)N=C2c2ccccc2)ccc1O | -4% | -8% | 0% | ? | -42% | 1% | . | . | . | . | .
CCOc1ccc2oc(C(=O)Nc3nccs3)c(C)c2c1 | . | . | 2.6µM* | ? | . | . | . | . | . | . | -8%
CCOC(=O)c1c(C)n(C)c2ccc(OC)c([N+](=O)[O-])c12 | 0% | -3% | 9% | 11% | . | 0% | . | . | . | . | .
O=C(NCCCN1CCC(Cc2ccccc2)CC1)C1CC(=O)N(C2CCCCCC2)C1 (configuration not stated) | -5% | -4% | 2% | -13% | -10% | -1% | . | . | . | . | .
Cc1ccc(C)n1-c1cc([N+](=O)[O-])ccc1-n1ccnc1 | -4% | 3% | 12% | 11% | . | -2% | . | . | . | . | .
CN(CC(=O)Nc1ccccc1C(F)(F)F)C(=O)C1=COCCO1 | 3% | -7% | 2% | 27% | . | 0% | . | . | . | . | .

Screens: PubChem, National Center for Advancing Translational Sciences (NCATS)
